Measurements published in PubChem BioAssay (NCI).
The panel holds about 83,000 compounds, 20% with a hit somewhere; the sample as a whole holds those more often.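 96-well plates, one dose, 48 hours. Percent growth reported; active if below 10.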 Calls of active or inactive are those of the source.

What was measured:
Experiment in all cases: NCI-60 one-dose screen, 48 h (100 = growth as untreated, 0 = no growth, -100 = all killed)
Details in all cases: 10 µM unless noted
NCI-H23 lung = system: NCI-H23 lung
NCI-H226 lung = system: NCI-H226 lung
NCI-H322M lung = system: NCI-H322M lung
HOP-62 NSCLC = system: HOP-62 NSCLC
NCI-H460 lung = system: NCI-H460 lung
HOP-92 NSCLC = system: HOP-92 NSCLC
NCI-H522 lung = system: NCI-H522 lung
A549/ATCC NSCLC = system: A549/ATCC NSCLC
786-0 renal = system: 786-0 renal
COLO 205 colon = system: COLO 205 colon

Measured: growth

COC(=O)[C@]12CC[C@@H](C)[C@H](C)[C@@H]1C1=CC[C@@H]3[C@@]4(C)C(C=O)=C[C@@](C)(COS(C)(=O)=O)C4=CC[C@@]3(C)[C@]1(C)CC2
inactive: NCI-H322M lung 12.2%
active: NCI-H23 lung -45.8% | NCI-H226 lung -57% | HOP-62 NSCLC -14.5% | NCI-H460 lung -73.6% | HOP-92 NSCLC -87.7% | NCI-H522 lung -75.2% | A549/ATCC NSCLC -14.6% | 786-0 renal -66% | COLO 205 colon -39.9%

CNS(=O)(=O)Nc1nccc(Cc2c(C)c3ccc(Oc4ncccn4)cc3oc2=O)c1F
active: HOP-92 NSCLC -4.71% | COLO 205 colon 8.97%
inactive: NCI-H23 lung 24.1% | NCI-H226 lung 58% | NCI-H322M lung 33.3% | HOP-62 NSCLC 42.8% | NCI-H460 lung 61.3% | NCI-H522 lung 52% | A549/ATCC NSCLC 38.3% | 786-0 renal 68%

CCOC(=O)C1=C(C)NC(=O)NC1c1cc(=O)oc2ccc(C)cc12 (stereo not given)
inactive: NCI-H23 lung 96.9% | NCI-H226 lung 93.4% | NCI-H322M lung 98.6% | HOP-62 NSCLC 105% | NCI-H460 lung 108% | HOP-92 NSCLC 95.6% | NCI-H522 lung 81.5% | A549/ATCC NSCLC 97.6% | 786-0 renal 102% | COLO 205 colon 105%

O=C(Cc1ccccc1)Nc1nnc(NC2CCN(c3nnc(NC(=O)Cc4ccccc4)s3)CC2)s1
inactive: NCI-H23 lung 96.1% | NCI-H226 lung 98.7% | NCI-H322M lung 35.3% | HOP-62 NSCLC 75.9% | NCI-H460 lung 93.3% | HOP-92 NSCLC 94.5% | NCI-H522 lung 72.5% | A549/ATCC NSCLC 34.4% | 786-0 renal 89% | COLO 205 colon 90.1%

Cc1ccc(N=C2CSc3nnc(-c4csc5c4CCCC5)n3N2)cc1
active: COLO 205 colon -4.99%
inactive: NCI-H23 lung 41% | NCI-H226 lung 69.5% | NCI-H322M lung 57.9% | HOP-62 NSCLC 27.9% | NCI-H460 lung 11.8% | HOP-92 NSCLC 67.7% | NCI-H522 lung 29% | A549/ATCC NSCLC 26.5% | 786-0 renal 32.3%

COCc1c(-c2ccc(NC(=O)Nc3cc(C(F)(F)F)ccc3F)c(F)c2)c2c(N)ncnn2c1CN1CCOCC1
active: NCI-H23 lung -53.4% | NCI-H226 lung -7.25% | NCI-H322M lung -17% | HOP-62 NSCLC -58.9% | NCI-H460 lung -47.2% | HOP-92 NSCLC -32.8% | NCI-H522 lung -55.3% | A549/ATCC NSCLC -18.8% | 786-0 renal -43.5% | COLO 205 colon -88.8%

Oc1ccc(C(c2ccc(O)cc2)C(Cl)(Cl)Cl)cc1
inactive: NCI-H23 lung 99.8% | NCI-H226 lung 104% | NCI-H322M lung 98.2% | HOP-62 NSCLC 107% | NCI-H460 lung 98.2% | HOP-92 NSCLC 56.1% | NCI-H522 lung 83.2% | A549/ATCC NSCLC 89.2% | 786-0 renal 102% | COLO 205 colon 104%

NC1(c2ccc(-c3nc4ccn5c(=O)[nH]nc5c4cc3-c3ccccc3)cc2)CCC1
inactive: NCI-H23 lung 73.5% | NCI-H226 lung 67.7% | NCI-H322M lung 59.2% | HOP-62 NSCLC 50.3% | NCI-H460 lung 23.6% | HOP-92 NSCLC 23.2% | A549/ATCC NSCLC 32.8%
active: NCI-H522 lung 5.02% | 786-0 renal 9.74% | COLO 205 colon -19.8%

C=C1C[C@H](O)[C@H](Br)C(C)(C)[C@@]12CCC(C)=C(Cl)C2
active: A549/ATCC NSCLC 6.49% | COLO 205 colon -79.1%
inactive: NCI-H23 lung 12.9% | NCI-H226 lung 14.8% | NCI-H322M lung 40.3% | HOP-62 NSCLC 35.6% | NCI-H460 lung 13% | HOP-92 NSCLC 23.6% | NCI-H522 lung 15.7% | 786-0 renal 16.7%

CC(C)=CCc1cc2c(cc1O)C1=C(C(=O)C3=C(C1=O)S(=O)(=O)CCN3)C(C=C(C)C)O2 (stereo not given)
active: NCI-H23 lung -35.9% | NCI-H226 lung -54.1% | NCI-H322M lung -76.2% | HOP-62 NSCLC -52.7% | NCI-H460 lung -50.4% | HOP-92 NSCLC -11.7% | NCI-H522 lung -50.8% | A549/ATCC NSCLC -42.4% | 786-0 renal -12.3% | COLO 205 colon -69.8%

COc1ccc(-n2c(=O)c3ccccc3n(Cc3ccc(C(=O)NO)cc3)c2=O)cc1
inactive: NCI-H226 lung 31.8% | NCI-H322M lung 38.4% | HOP-62 NSCLC 25.8% | NCI-H460 lung 36.4% | HOP-92 NSCLC 48.2% | A549/ATCC NSCLC 38.6% | 786-0 renal 56.5%
active: NCI-H23 lung -50.1% | NCI-H522 lung -41.8% | COLO 205 colon -50.1%

CCOC(=O)c1sc(NC(=O)COc2ccc(/C=C3\Cc4ccc(Cl)cc4C3=O)cc2)nc1C
inactive: NCI-H23 lung 97.1% | NCI-H226 lung 97.1% | NCI-H322M lung 103% | HOP-62 NSCLC 109% | NCI-H460 lung 95% | HOP-92 NSCLC 92.5% | NCI-H522 lung 97.2% | A549/ATCC NSCLC 104% | 786-0 renal 110% | COLO 205 colon 118%

CN1CCN(CCOc2cc(OC3CCOCC3)c3c(Nc4c(Cl)ccc5c4OCO5)ncnc3c2)CC1
active: NCI-H322M lung 2.76%
inactive: NCI-H23 lung 81.4% | NCI-H226 lung 100% | HOP-62 NSCLC 29.7% | NCI-H460 lung 89.9% | HOP-92 NSCLC 35.3% | NCI-H522 lung 11.5% | A549/ATCC NSCLC 24.8% | 786-0 renal 48.1% | COLO 205 colon 42.5%
